The assay has as its system VDR:RXRa (NR concentration 270 nM, RXRa partner concentration 90 nM). In words: PBM binding z-score (relative to random genomic background probes); higher = stronger binding; sequences stand for … in GC…GCGATTGACAGCGTAGAATGAAGG
As to the method:
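Protein-binding microarray (Agilent 4x180K custom design, double-stranded 60-nt probes: 5' GC cap, 34-nt variable region, 24-nt constant primer region; full probe sequence given). Purified or IVT nuclear receptor:RXRα heterodimers (3:1 NR:RXRα, mostly 270:90 nM) or homodimers were incubated for 1 h in PBS with 2% milk and no ligand, then detected with Alexa488 antibodies. Fluorescence from o1-orientation probes (~5 replicates averaged) was converted to z-scores against 500 random hg19 background probes. Variable regions are seed direct-repeat (DR0–DR5) sites, all their single-nucleotide variants and half-site ablations.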
TCGAGTAGGTTAGTCCGGGCATTCAGCCAACATA: the PBM binding z-score came to 0.223.
The same measure for TCTCGGAGGACACGAAAGTTCAGAGCTCGACATC: 2.25.
Sequence CCAACTGGGCCACGAAAGGTCATTGATTCAGTGA gave a PBM binding z-score of 4.26.
GTACCAAGGTGAATAGGTAGTTGATGAGTAGGCG came in with a PBM binding z-score of -0.15.
As to CCTAGCCGGCCAGGGTCACTCAAGCATTTCGCTT, the PBM binding z-score stood at 2.37.
Under GCTCGGAGGACAAGGTCAGAGGTTTGTCCGTAGA stands 1.81; under AGTCAAAGATCACTAGGTAACGTAAGATTCAGCT, -0.124; under ACTTACGGGTCACCGAGGTTATAGCACGCGTATA, 7.82.
Sequence CGTCAAGGTTCAAGGTAACGTAACAGAAAGCAGC registered a PBM binding z-score of 3.05.
In turn, TCTTGTAGATCAAAGGTTAAGGAAGCCGAAGCCT displayed a PBM binding z-score of 1.59.
For ACAGACAGGTGGTGAAGGTAACTCAGGCTATCAT, the PBM binding z-score is -0.0297.
The sequence CAGCCTAGGTCAGGGCCGGTATAGGAGGAACGTT registered a PBM binding z-score of 0.178.
The same measure for GCTAGTTGGTCAGTAAAACGTCACACACCGGTCG: -0.225; for TCGTGTAGGTTACCAATGGGGCATTCAGCTTTCT: 0.608; for CGTCCAAGGTCAAGGTCGGTGAAAGAGACTCGAA: 4.2.
The same measure for ACTATTAGTTGAGACGAGGTCAACCGATAGGTTG: 4.47.
The same measure for TCTCGGAGGACACGACAGGTCAGAGCTCGACATC: 0.875; for CCTAGCAGGCCAGGGTCACTCATGCATTTCGCTT: 2.14; for CAGCCTAGGTCACGGCCAGTATAGGAGGAACGTT: 2.68.
In the case of TCATATAGGTAATACAGGTGAACGTCGGCATCTA, the PBM binding z-score worked out at 1.18.
The same measure for CGTCAATGTTCAAGGTAACGTAACAGAAAGCAGC: 0.0627; for ACACCAAGGTGATCGTGAGGTCGTTGATACTAAC: 3.21; for AGTAGTTGGTCAGCTGAGGTCACACACAATTCGG: 4.43.
The same measure for AATACAGGGTCTTCGTAGGCCAGAGTACGCACAG: 0.0684; for TCGAGTAGGTTAGGGGAATTCAGAATGGCGTCGA: -0.154.
The same measure for ACTTACGGGTAAACGAGGTTATAGCACGCGTATA: 4.1; for ACTAGTTGGTCAGCTGAGGTCACCCACAATTCGG: 4.46; for GCGACTGAGGCATCAGCAGGTTACCATAACTTAA: -0.37.
The sequence GCTAGTTGGTCAGTAAAAGGTCATACACCGGTCG gave a PBM binding z-score of 3.69.
CCGACTGGTGCAAAGGTTACCATACTCAGTACGA had a PBM binding z-score of 1.74.
For the sequence ATCGAAAGGTCGTGATGTGAGTATACAGAAAGGC, the PBM binding z-score was 2.98.
Sequence CAAACTAGGTCAAGAGGTCAAGGTCCGCTTCCCG displayed a PBM binding z-score of 5.53.
GTACCAAGGCGAATAGGTCGTTGATGAGTAGGCG returned a PBM binding z-score of -0.145.
TGTCTAAGTTCAAAGGTAACGTAAGTATCCACAC yielded a PBM binding z-score of 4.6.
For the sequence TCGAGTAGGTTAGTAGGGGCATTCAGCCAACATA, the PBM binding z-score amounted to 3.1.
Under CGAGCTAGGTCATTGACAGGACAGTGAATAGTAA stands 2.04.
Under CCTTATGGGTCAAGGTTATAGCACGGGTGGTACG stands 2.45.
As to AGAAGGAGGTTACCAAAGATCAGGGAAACGCTTG, the PBM binding z-score was 0.838.
The same measure for CGTCCAACGTCAAAGGTCAGTGAAGAGATGACGG: 2.8.
Regarding TCTGTTAGGTCAGTTGGTCAGCTAACGAGCTGCC, the PBM binding z-score amounted to 0.897.
